Test results as given in PubChem BioAssay (NCATS).
Values without a mark were called inactive. No rule for the calls is given here.

Each molecule was assayed on HIV-1 nucleocapsid protein NCp7 (binding to TG oligonucleotide) (assay: HIV Nucleocapsid (AID 346;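 also: potency is for inhibitors that block NC binding and lower polarization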)). Settings: HIV-1 NC / fluorescein-TGTGTGTG probe, fluorescence polarization.
In short: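 NCp7 100 nM + fluorescein TG4xF 10 nM; Hepes pH 7.5/250mM NaCl/1uM ZnCl2/0.004% PEG 20000; 1 hr RT; FP, 45 s exposure; oligo-only wells as negative control.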
Potency is read from the fitted curve at half-maximal effect.

Compound | Potency [µM]
Cc1noc(C)c1-c1nccc(N2CCNCC2)n1 | > 20
Cc1cccc(CNc2nc(-c3ccc4c(c3)OCO4)nc3ccccc23)c1 | > 20
COCCNc1ccnc(-c2ccccc2CN(C)C)n1 | > 20
COc1cccc(Nc2ncc3nc(C)c(=O)n(C4CC4)c3n2)c1 | > 20
COc1ccc(-n2c(=O)c(-c3cccs3)nc3cnc(Nc4cccc(OC)c4)nc32)cc1 | > 20
COc1ccc(NC(=O)N2CC[C@@]3(CCCN(S(C)(=O)=O)C3)C2)cc1 | > 20
Cc1cccc(CNc2ccnc(-c3cccnc3)n2)c1 | > 20
COc1ccc(-n2c(=O)c(-c3ccc(F)cc3)nc3cnc(N4CCNCC4)nc32)cc1 | > 20
COc1cccc(Cn2c(=O)c(-c3ccccc3)nc3cnc(N4CCN(C)CC4)nc32)c1 | > 20
COc1ccc(Oc2ncc3nc(C)c(=O)n(Cc4cccs4)c3n2)cc1 | > 20
CC(=O)N1CCC2(CCCN(Cc3ccccc3)C2)CC1 | > 20
Cc1noc(C)c1C(=O)N1CCC2(CCCN(C(=O)Nc3cccc(F)c3)C2)CC1 | > 20
Cc1cnc(CNc2ncnc3ccc(-c4ccoc4)cc23)cn1 | > 20
N#Cc1ccc(CN2CCCC3(CCN(C(=O)c4cccc(F)c4)CC3)C2)cc1 | > 20
COCCn1c(=O)c(-c2cc(F)cc(F)c2)nc2cnc(Oc3ccccc3)nc21 | > 20
CC(=O)N1CCC2(CC1)CCN(c1ccccc1)CC2 | > 20
Cc1ccccc1-c1nc(N2CCN(C)CC2)c2ccccc2n1 | > 20
COc1ccc(C(=O)N2CCC3(CC2)CN(c2ccc(-c4ccccc4)cc2)C3)cc1 | > 20
CCNc1ncc2nc(-c3cccc(C#N)c3)c(=O)n(CCC#N)c2n1 | > 4
COCC(=O)N1CCC2(CCCN(Cc3nccs3)C2)CC1 | > 20
CN(C)Cc1ccccc1-c1ccc2ncnc(N3CCOCC3)c2c1 | > 20
CS(=O)(=O)N1CCC2(CCCN(Cc3ccccc3)C2)CC1 | > 20
COc1ccc2[nH]cc(CCNc3nc(-c4ccoc4)nc4ccccc34)c2c1 | > 20
Cn1cccc1C(=O)N1CCC2(CC1)CN(Cc1cc(C(F)(F)F)cc(C(F)(F)F)c1)C2 | > 20
Cc1nc2cnc(N3CCN(C)CC3)nc2n(-c2ccccc2)c1=O | > 20
